# Compound activity: PubChem BioAssay, several laboratories
# The list is not random: actives were taken first. Their share in the collection is about 32%.
# CYP2C19 activ = human CYP2C19 activators, primary screen, biochemical, luminescence; activation factor at 5 µM; recombinant CYP2C19, luciferin-H EGE luminescence; active compounds read high; 0 = fully inhibited enzyme, 1 = untreated enzyme; AID 1025, 2008; Cytochrome P450 2C19 (Homo sapiens), P33261; 96,000 tested, under 10 active;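 active = activation factor of at least 2 at 5 µM in the primary screen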;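 note: 0 = wells with 2.5 mM tranylcypromine and 1 = vehicle-only wells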
# Target sequence (P33261 whole entry, looked up): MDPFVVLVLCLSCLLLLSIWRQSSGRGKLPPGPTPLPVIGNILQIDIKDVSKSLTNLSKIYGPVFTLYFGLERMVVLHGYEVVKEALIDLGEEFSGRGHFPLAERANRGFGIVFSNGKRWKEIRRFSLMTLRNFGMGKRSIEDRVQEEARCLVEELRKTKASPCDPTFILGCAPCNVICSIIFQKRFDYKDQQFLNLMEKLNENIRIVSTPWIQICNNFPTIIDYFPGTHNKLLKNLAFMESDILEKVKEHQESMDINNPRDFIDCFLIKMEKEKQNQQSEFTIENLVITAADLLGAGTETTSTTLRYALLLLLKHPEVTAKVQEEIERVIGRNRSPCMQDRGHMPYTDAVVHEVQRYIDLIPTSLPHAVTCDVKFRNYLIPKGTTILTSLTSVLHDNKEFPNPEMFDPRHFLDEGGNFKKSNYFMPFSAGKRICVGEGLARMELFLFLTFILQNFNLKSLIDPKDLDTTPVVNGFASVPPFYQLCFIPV
# CYP2C19 inh = blockers of cytochrome P450 2C19 activity – biochemical, luminescence, ADME assay, primary screen; CYP2C19 Supersomes, luciferin-H EGE luminescence, 30 min; inhibition, % at 5 µM; actives 21% (n = 96,000); AID 778, 2007;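 active = CYP2C19 inhibition above a set limit at 5 µM in the primary screen, cut at about 50% in these data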;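 note: plate controls were negative control wells for no effect and 2.5 mM tranylcypromine positive control for full effect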
# CYP2C9 inh = blockers of cytochrome P450 2C9 activity – biochemical, luminescence, ADME assay, primary screen | CYP2C9 Supersomes, luciferin-H conversion | inhibition, % at 5 µM | actives 20% (n = 96,000) | AID 777, 2007;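 active = blocking of liver enzyme CYP2C9 beyond about 50% at 5 µM, limit read from the data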
# PostGolgi yeast = phenotypic screen on post-Golgi transport, primary screen. post-Golgi transport phenotypic cell assay. inhibition, % at 10 µM. actives 0.9% (n = 98,000). AID 739, 2007;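 note: yeast cells grown in 1536-well plates; yeast grown about 18 h at 30C before absorbance read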
# CYP2C9 act = human CYP2C9 activators, primary screen, biochemical, luminescence; Cytochrome P450 2C9 (Homo sapiens), P11712; recombinant CYP2C9, luciferin-H conversion; active compounds read high; factor 1 = untreated enzyme, 0 = blocked; activation factor at 5 µM; actives 1.4% (n = 96,000); AID 1024, 2008;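 active = activation factor of 2 or more for CYP2C9 at a 5 µM dose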;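 note: 0 = sulfaphenazole-blocked wells and 1 = vehicle-only wells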
# PostGolgi ctrl = growth inhibition of yeast control strain, primary screen, counter-screen for post-Golgi transport modulator project; efflux-deficient yeast background strain, growth absorbance A615, 16 h; inhibition, % at 10 µM; actives 5% (n = 98,000); AID 738, 2007
# * = called active by the depositor; / = no result given. Cut-off read from the data, not from the text of the source, unless noted: active = inhibition above about 30%; inactive = the rest.
SMILES,CYP2C19 activ,CYP2C19 inh,CYP2C9 inh,PostGolgi yeast,CYP2C9 act,PostGolgi ctrl
CCOC(=O)C1CCCN(C(=O)c2ccccc2SCCOC)C1 (stereo unspecified),0.4,61*,68*,-3,0.3,9
CC1CCN(C(=O)CSc2nnc(-c3cc4ccccc4cc3O)n2Cc2ccco2)CC1,0.3,67*,74*,0,0.3,39*
C[N+]1(CC(=O)Nc2ccccc2Cl)CCN(C(=O)c2cccs2)CC1,1.1,-12,-15,8,1.1,12
CCCN1Cc2cccc(C(=O)NCc3cccs3)c2C1=O,0.3,73*,52*,21,0.5,17
CCOC(=O)C1=C(C)NC(SCC(=O)Nc2cc(C)on2)=C(C#N)C1c1cccs1 (stereo unspecified),0.1,91*,95*,6,0.1,-18
O=C(Nc1ccc(N2CCCCC2)cc1)c1cccnc1,0.7,32,68*,6,0.3,0
COc1cccc(C2NC(=O)c3ccccc3O2)c1OC (stereo unspecified),0.1,86*,30,25,0.7,20
Clc1cccc(-c2nn3c(Cn4cnc5ccccc54)nnc3s2)c1,0.9,14,28,-4,0.7,11
Cc1c(C(=O)N2CCC(C)CC2)oc2ccc(S(=O)(=O)N3CCC4(CC3)OCCO4)cc12,0.7,26,33,-8,0.7,4
O=C(CSc1nc(-c2ccco2)cc(C(F)(F)F)n1)N1CCN(Cc2ccccc2)CC1,0.2,83*,68*,-4,0.3,16
CCOC(=O)C1=C(O)/C(=C/N(C)C)N=C1C,1.1,-8,-4,20,1,23
CC(C(=O)Nc1cccnc1)N1C(=O)C2C3C=CC(C3)C2C1=O (stereo unspecified),1,4,0,15,1,-7
Cc1ccc(CNC(=O)C2CCN(S(=O)(=O)c3c(C)noc3/C=C/c3ccco3)CC2)cc1,0.9,14,57*,-9,0.4,33*
O=C(Nc1nnc(N2CCCCCC2)s1)c1cc(-c2ccc(Br)cc2)on1,1.2,-19,15,-6,0.8,9
O=c1[nH]c(C2CCCN(S(=O)(=O)c3ccccc3)C2)nc2c1nnn2Cc1ccccc1 (stereo unspecified),0.6,44,81*,18,0.2,9
COc1cccc(-c2cc(C(=O)Nc3ccc4c(c3)OCCO4)c3ccccc3n2)c1,1.2,-17,71*,-2,0.3,9
CCOC(=O)c1c(N)sc(C(O)(C(F)(F)F)C(F)(F)F)c1-c1ccc(F)cc1,0.7,32,75*,2,0.3,16
COc1ccc(-c2noc(-c3ccccc3C(=O)NCc3ccco3)n2)cc1,0.9,12,23,-8,0.8,19
CCn1c(SCC(=O)O)nnc1-c1ccccc1,0.9,7,3,0,1,-2
CCOC(=O)N1CCN(C(=O)c2oc3ccc(S(=O)(=O)N4CCCCCC4)cc3c2C)CC1,0.2,80*,73*,-3,0.3,12
COc1ccccc1NC(=O)Cn1nnc(-c2ccccc2NC(=O)c2cc3ccccc3oc2=O)n1,1,-4,24,-6,0.8,4
CCOc1ccc(C(=O)NCC(C)C)cc1,1.1,-13,-20,0,1.2,1
O=C(O)CCC(=O)NNC(=O)CCC(=O)NCc1ccccc1,0.9,13,11,-6,0.9,-8
O=C(CC(c1ccc(F)cc1)c1ccco1)N1CCOCC1 (stereo unspecified),0.3,74*,2,-10,1,-2
Clc1ccc(COn2nnc3ccccc32)c(Cl)c1,0.4,64*,8,-2,0.9,26
SMILES,CYP2C19 activ,CYP2C19 inh,CYP2C9 inh,PostGolgi yeast,CYP2C9 act,PostGolgi ctrl
Cc1ccccc1NC(=O)COC(=O)CN1C(=O)NC(C)(C)C1=O,0.8,22,16,2,0.8,4
CC1CCCN(S(=O)(=O)c2ccc(S(=O)(=O)N3CCCN(Cc4ccccc4)C3)cc2)C1 (stereo unspecified),0,95*,85*,/,0.2,/
CCOC(=O)c1oc2ccc(S(=O)(=O)n3nc(-c4ccc(C)cc4)cc3N)cc2c1C,0.5,48,96*,10,0,32*
CCc1ccc(NC(=O)c2sccc2-n2cccc2)cc1,0.9,12,14,-2,0.9,25
COc1ccc(Cn2nnnc2C(c2ccccc2OC)N2CCC(C(N)=O)CC2)cc1 (stereo unspecified),0.8,22,1,2,1,16
COc1ccc(Cc2nnc(NC(=O)c3cccc([N+](=O)[O-])c3C)s2)cc1,1.1,-15,-14,1,1.1,5
CCC(C)NC(=O)c1ccc(CSCc2cccc(F)c2)o1 (stereo unspecified),0.7,29,38,1,0.6,15
CCOc1cc(C)ccc1OCc1nnc(SCC(=O)c2cccc([N+](=O)[O-])c2)n1C,1.1,-6,-57,-8,1.6,10
c1ccc(C[n+]2cccc3c4ccccc4ccc32)cc1,1,0,-31,-1,1.3,-2
CC(Sc1nnc(-c2cccs2)n1Cc1ccccc1)C(=O)NCc1ccc2c(c1)OCO2 (stereo unspecified),0.5,48,85*,-5,0.2,11
O=c1[nH]c(SCc2ccccc2Cl)nc2c1CCC2,1.1,-8,13,-3,0.9,12
CC(Oc1ccc(F)cc1)C(=O)Nc1sc2c(c1C(=O)NCc1cccnc1)CCCC2 (stereo unspecified),0.2,78*,94*,0,0.1,42*
COc1ccc(NC(=S)NNC(=O)Cn2nc([N+](=O)[O-])cc2C)cc1,1.1,-11,-11,-3,1.1,13
Cc1ccc(C)c(NS(=O)(=O)c2ccc(OCC(=O)N3CCOCC3)cc2)c1,/,/,/,-2,/,6
Cc1ccccc1C(=O)NC(=S)Nc1sc2c(c1C#N)CCC(C)C2 (stereo unspecified),0.7,34,63*,2,0.4,7
O=C(O)c1nn2c(c1Br)NC(c1ccccc1)CC2C(F)(F)F (stereo unspecified),1,0,14,-4,0.9,32*
O=C1C2ON(c3ccccc3)C(c3ccncc3)C2C(=O)N1c1ccc(N2CCOCC2)cc1 (stereo unspecified),0.7,26,45,-6,0.6,-2
CCOC(=O)CSc1nnc(-c2ccc(OC)cc2OC)o1,1.1,-12,-34,9,1.3,7
